The values that follow come from PubChem BioAssay (NCI).

Test systems include EKVX NSCLC; SN12C renal; UO-31 renal; TK-10 renal; ACHN renal; CAKI-1 renal; A498 renal; CCRF-CEM leukemia; MOLT-4 leukemia; SR leukemia; RPMI-8226 leukemia; OVCAR-8 ovarian; OVCAR-5 ovarian; OVCAR-4 ovarian; IGROV1 ovarian; OVCAR-3 ovarian; HS 578T breast; T-47D breast; SK-OV-3 ovarian; NCI/ADR-RES ovarian.
Holding throughout (assay): NCI-60 one-dose screen, 48 h (100 = growth as untreated, 0 = no growth, -100 = all killed)
Conditions in all cases: 10 µM unless noted

SMILES strings stand for the structures. Compounds without any hit were thinned out: in the full panel of roughly 83,000, 20% have a hit.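 The test compound was applied at a single concentration to cells in 96-well plates for 48 hours, and percent growth was recorded.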 Values without a mark were called inactive. Activity calls are given as the source filed them. The calls were made as follows: active = growth percent below 10; inactive = the rest.

In the case of `Cc1ccc2c(n1)C(=O)C(Cl)=C(Nc1cccc(C(C)C)c1)C2=O`, the growth with EKVX NSCLC was 65%; in the assay on SN12C renal, 31.9%; in the assay on UO-31 renal, 50.3%; with TK-10 renal, 119%; with ACHN renal it was 50.1%; with CAKI-1 renal, 75.3%. Further, the growth in the assay with A498 renal is 71.4%; in the assay on CCRF-CEM leukemia it was 14.8%; in the assay on MOLT-4 leukemia, 35.4%; in the assay on SR leukemia it was 24%; in the assay with RPMI-8226 leukemia it was 2.88% (active); with OVCAR-8 ovarian it was 57.2%. For the same compound, the growth in the assay on OVCAR-5 ovarian is 109%; with OVCAR-4 ovarian it was 22.6%; in the assay with IGROV1 ovarian, 22.1%; with OVCAR-3 ovarian, 3.53% (active); with HS 578T breast it was 43.1%; in the assay on T-47D breast, 3.43% (active).
Take `CCCC(=O)NC(c1cccnc1)c1cc(C)c2cccnc2c1O` (stereo not drawn): the growth with EKVX NSCLC was 31.5%; in the assay with SN12C renal it was 45.7%; in the assay with UO-31 renal it was 26.6%; in the assay with TK-10 renal, 45.5%; with ACHN renal it was 20.2%; in the assay on CAKI-1 renal it was 28%. For the same compound, the growth in the assay with A498 renal was 63.1%; with CCRF-CEM leukemia it was 20.7%; in the assay with MOLT-4 leukemia, 18.8%; in the assay with SR leukemia it was 22.3%; in the assay with RPMI-8226 leukemia it was 53.5%; in the assay with OVCAR-8 ovarian it was 14%. Moreover, the growth in the assay on OVCAR-5 ovarian was 53.6%; in the assay on OVCAR-4 ovarian, 29.7%; in the assay on SK-OV-3 ovarian, 43.4%; in the assay with IGROV1 ovarian, 30.6%; in the assay with OVCAR-3 ovarian it was -0.275% (active); in the assay with HS 578T breast, 71.8%. Moreover, the growth in the assay with NCI/ADR-RES ovarian was 23.7%; with T-47D breast, 29.7%.
In the case of `COc1ccc(-c2nc3ccc(-c4nnc(SCC(=O)Nc5ccc(C(=O)/C=C/c6ccc(Cl)cc6)cc5)o4)cc3[nH]2)cc1OC`, the growth was 91.9% with EKVX NSCLC; 94.9% with SN12C renal; 87% with UO-31 renal; 134% in the assay on TK-10 renal; 94.3% with ACHN renal; 100% with CAKI-1 renal. Further, the growth with A498 renal is 100%; in the assay with CCRF-CEM leukemia, 100%; in the assay on MOLT-4 leukemia, 75.8%; with SR leukemia, 73%; with RPMI-8226 leukemia it was 75.5%; in the assay with OVCAR-8 ovarian, 106%. The growth in the assay on OVCAR-5 ovarian was 95.2%; in the assay on OVCAR-4 ovarian it was 108%; in the assay on SK-OV-3 ovarian, 111%; in the assay with IGROV1 ovarian, 91.9%; in the assay with OVCAR-3 ovarian it was 116%; in the assay on HS 578T breast it was 96%. Also, the growth in the assay with NCI/ADR-RES ovarian is 108%; in the assay with T-47D breast, 89.4%.
Consider `CC(C)NC(=O)c1cc(-c2ccc(NC(=O)Nc3ccc(N4CCOCC4)c(C(F)(F)F)c3)cc2)nc2cccnc12`, for which the growth with EKVX NSCLC was 72.7%; in the assay on SN12C renal, 69%; in the assay on UO-31 renal it was 48.2%; in the assay with TK-10 renal, 143%; in the assay with ACHN renal, 62.7%; with CAKI-1 renal, 63.7%. The growth in the assay on A498 renal is 25.6%; in the assay with CCRF-CEM leukemia, 44.3%; in the assay with MOLT-4 leukemia, 18.7%; in the assay on SR leukemia it was 10.2%; with OVCAR-8 ovarian it was 63.7%; with OVCAR-5 ovarian, 88.1%. In addition, the growth in the assay with OVCAR-4 ovarian is 71.7%; in the assay with SK-OV-3 ovarian, 88.5%; with IGROV1 ovarian, 66.9%; in the assay on HS 578T breast it was 9.42% (active); in the assay on NCI/ADR-RES ovarian it was 78.4%; with T-47D breast, 64.2%.
For the compound `COc1ccc(Cc2nn(CC(=O)N/N=C/c3ccc(Cl)cc3)c(=O)c3c(C)noc23)cc1`, the growth with EKVX NSCLC is 88.8%; in the assay with SN12C renal, 66%; with UO-31 renal, 84.9%; in the assay with TK-10 renal it was 95.5%; in the assay with ACHN renal, 72.7%; in the assay with CAKI-1 renal, 80.8%. Besides, the growth with A498 renal was 90.5%; in the assay with CCRF-CEM leukemia, 74.8%; with MOLT-4 leukemia, 89.7%; with SR leukemia, 53.9%; with OVCAR-8 ovarian it was 61.9%; in the assay on OVCAR-5 ovarian, 97.3%. In addition, the growth in the assay with OVCAR-4 ovarian is 59.2%; with IGROV1 ovarian, 82.1%; in the assay with OVCAR-3 ovarian, 107%; in the assay on HS 578T breast, 22.1%; with T-47D breast, 58.9%.
Consider `NC(=O)c1c(NC(=O)c2ccc(C3CCCCC3)cc2)sc2c1CCC(=O)C2`, for which the growth in the assay on EKVX NSCLC is 14.2%; with SN12C renal, 23.7%; in the assay on UO-31 renal it was 11.6%; in the assay with TK-10 renal it was 16.7%; with ACHN renal, 4.68% (active); in the assay with CAKI-1 renal, -2.11% (active). Moreover, the growth with A498 renal is 67.6%; in the assay with CCRF-CEM leukemia it was 9.82% (active); in the assay with MOLT-4 leukemia, 11.3%; with SR leukemia it was 5.25% (active); in the assay with RPMI-8226 leukemia it was -15% (active); in the assay on OVCAR-8 ovarian it was 14.8%. Besides, the growth in the assay with OVCAR-5 ovarian was 23.4%; in the assay on OVCAR-4 ovarian, -0.0254% (active); with IGROV1 ovarian, 24.7%; in the assay on OVCAR-3 ovarian, 22.4%; with HS 578T breast, 35.4%; with T-47D breast, -5.15% (active).
As to `CC(C)(C)Nc1nc2c(OCCc3ccccc3)cccn2c1-c1ccc(Cl)cc1`, the growth in the assay on EKVX NSCLC is 5.46% (active); in the assay on SN12C renal, 10.3%; with UO-31 renal, 0.0667% (active); with TK-10 renal, 20.8%; in the assay on ACHN renal, 8.77% (active); in the assay on CAKI-1 renal, 29.3%. Also, the growth is 56% in the assay on A498 renal; 6.47% (active) with CCRF-CEM leukemia; 4.83% (active) in the assay with MOLT-4 leukemia; -16.1% (active) with RPMI-8226 leukemia; 26.3% in the assay on OVCAR-8 ovarian; 29.4% in the assay with OVCAR-5 ovarian. For the same compound, the growth in the assay on OVCAR-4 ovarian was 18.2%; in the assay with SK-OV-3 ovarian, 42.2%; with IGROV1 ovarian it was 23.8%; with OVCAR-3 ovarian it was 6.36% (active); in the assay on HS 578T breast, 70.3%; in the assay on NCI/ADR-RES ovarian it was 4.99% (active). Further, the growth in the assay with T-47D breast was 8.79% (active).
Turning to `CSc1ccc2c(c1)N(C(=O)/C(C#N)=C/c1c[nH]c3ccccc13)c1ccccc1S2`, the growth was 34.8% with EKVX NSCLC; 33.9% with SN12C renal; 50.4% with UO-31 renal; 71.3% in the assay with TK-10 renal; 39.9% with ACHN renal; 38.5% in the assay on CAKI-1 renal. In addition, the growth in the assay on A498 renal is 10.8%; in the assay with CCRF-CEM leukemia it was 19%; in the assay with MOLT-4 leukemia, 30.5%; in the assay on SR leukemia it was 34.4%; in the assay with RPMI-8226 leukemia it was 21.3%; with OVCAR-8 ovarian, 52.4%. The growth in the assay with OVCAR-5 ovarian was 63.1%; in the assay with OVCAR-4 ovarian, 59.5%; in the assay on IGROV1 ovarian it was 40.2%; in the assay with OVCAR-3 ovarian it was 37.5%; with HS 578T breast it was 37.8%; in the assay with T-47D breast, 29.9%.
